This is part of a sample that, as a whole, favours compounds with a hit. Of some 83,000 tested, about 20% had one in any assay.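 Plates (96-well) were seeded with cells, treated with compound at one concentration, and incubated for 48 hours before percent growth was determined.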 Active and inactive are the calls of the source. How the source made its calls: active means growth percent below 10; inactive means the rest.
Key:
Assay in all cases: NCI-60 one-dose screen, 48 h (100 = growth as untreated, 0 = no growth, -100 = all killed)
Details in all cases: 10 µM unless noted
[1] = system: HCT-15 colon
[2] = system: HT29 colon
[3] = system: SNB-75 CNS
[4] = system: SNB-19 CNS
[5] = system: U251 CNS
[6] = system: PC-3 prostate
[7] = system: SK-MEL-5 melanoma
[8] = system: UACC-62 melanoma
[9] = system: LOX IMVI melanoma
[10] = system: SK-MEL-28 melanoma
[11] = system: SK-MEL-2 melanoma
[12] = system: EKVX NSCLC
[13] = system: SN12C renal
[14] = system: UO-31 renal
[15] = system: TK-10 renal
[16] = system: ACHN renal
[17] = system: CAKI-1 renal
[18] = system: A498 renal
[19] = system: CCRF-CEM leukemia
[20] = system: MOLT-4 leukemia

Measured: growth

COc1ccc(/C=C(\C#N)C(=O)N2c3ccccc3Sc3ccc(SC)cc32)cc1F
inactive: [1] 94.9% | [2] 103% | [3] 87.6% | [4] 90.4% | [5] 92.9% | [6] 88.9% | [7] 93% | [8] 71.3% | [9] 88.8% | [10] 98.9% | [11] 96.2% | [12] 97.8% | [13] 99.4% | [14] 76.2% | [15] 97.1% | [16] 88.5% | [17] 68.9% | [18] 79.5% | [19] 93.9% | [20] 82.9%

CCc1nn2c(C)cc(C)nc2c1Cc1ccc(/C=C/CN2CCN(CCOCCOCCN3CCN(C/C=C/c4ccc(Cc5c(CC)nn6c(C)cc(C)nc56)cc4)CC3)CC2)cc1
inactive: [3] 99% | [4] 17.7% | [6] 24.8% | [11] 79.4% | [12] 46.6% | [13] 31.4% | [15] 103% | [18] 69.7%
active: [1] -81.1% | [2] -35.8% | [5] -47% | [7] -97.5% | [8] -86.4% | [9] -88.4% | [10] -88.9% | [14] -95.9% | [16] 1.5% | [17] -16.2% | [19] -10.2% | [20] -17.6%

Nc1nc(N)c2c(n1)NC(c1ccc(C(F)(F)F)cc1)CC(c1ccc(Nc3nc(NCCO)nc(N4CCOCC4)n3)cc1)=N2 (stereo not given)
inactive: [1] 37.2% | [2] 50.4% | [3] 66% | [4] 84% | [5] 45.6% | [6] 49.2% | [7] 64.6% | [8] 82.2% | [9] 49.7% | [10] 81.7% | [11] 80.6% | [12] 85.5% | [13] 78.2% | [14] 80.4% | [15] 97.5% | [16] 88.3% | [17] 79.7% | [18] 72.6% | [19] 35.1% | [20] 23.8%

Cc1cccc2c3c(sc12)C(c1ccc(F)cc1)C(C#N)=C(/N=C/c1ccc(Cl)cc1)O3 (stereo not given)
inactive: [3] 29.5% | [4] 26.4% | [6] 13.6% | [8] 18% | [10] 62.2% | [12] 47.8% | [13] 25.5% | [14] 34.6% | [15] 106% | [16] 25.7% | [17] 33.9% | [19] 13.5% | [20] 15.2%
active: [1] 3.92% | [2] -28.5% | [5] 4.91% | [7] 5.84% | [9] 9.59% | [11] -5.29% | [18] -20.2%

Fc1ccc(-c2cc3nc(C(Cl)Cl)nc(-c4ccco4)n3n2)cc1
inactive: [3] 55.7% | [7] 95.9% | [8] 17.2% | [9] 93.5% | [11] 55.1% | [13] 59.1% | [19] 85.2% | [20] 59.7%
active: [1] 4.34% | [2] -13.4% | [4] 0.644% | [5] -9.36% | [6] -19.2% | [10] -24.5% | [12] -8.73% | [14] -14.5% | [15] -11.7% | [16] -35.3% | [17] -23.7% | [18] -38.6%

COc1cc2oc(-c3cccc(N)c3)cc(=O)c2c(OC)c1OC
inactive: [1] 101% | [2] 109% | [3] 97.8% | [4] 97.8% | [5] 103% | [6] 98.7% | [7] 98.8% | [8] 93.5% | [9] 111% | [10] 108% | [11] 102% | [12] 104% | [13] 96.6% | [14] 80.6% | [15] 96.9% | [16] 103% | [17] 83.5% | [18] 101% | [19] 102% | [20] 106%

COc1ccc(-n2c(/C=C3\C(=O)Nc4ccccc43)ccc2CO)cc1
inactive: [1] 89.7% | [2] 105% | [3] 101% | [4] 90% | [5] 95.1% | [6] 96.4% | [7] 94.5% | [8] 83.3% | [9] 94.6% | [10] 101% | [11] 104% | [12] 94.7% | [13] 104% | [14] 74.1% | [15] 105% | [16] 93.6% | [17] 84.6% | [18] 107% | [19] 97.8% | [20] 90.2%

COc1cc(OC)cc(C(=O)Nc2cccc(C#Cc3cccc4[nH]nc(N)c34)c2)c1
inactive: [1] 31.1% | [4] 57.2% | [5] 22.5% | [6] 31.9% | [8] 23.1% | [9] 31.9% | [10] 50.3% | [12] 61.1% | [13] 30.4% | [14] 32.2% | [15] 54.3% | [16] 35.4% | [17] 24.5% | [19] 13% | [20] 20.5%
active: [2] 7.34% | [3] -18.6% | [7] -32.6% | [11] -24.2% | [18] -19.2%

O=c1c2ccccc2nc(COc2ccccc2)n1NS(=O)(=O)c1ccc(Cl)cc1
inactive: [1] 54.4% | [2] 80% | [3] 36.9% | [4] 79.8% | [5] 87.8% | [6] 82.7% | [7] 94.5% | [8] 76.9% | [9] 83.6% | [10] 87.1% | [11] 74.7% | [12] 74.8% | [13] 76.6% | [14] 62.7% | [15] 153% | [16] 92.8% | [17] 73.1% | [18] 63.3% | [19] 97% | [20] 69.5%

CC1(C)NCCC[C@]2(C)[C@H]3C/C(=N\O)C4[C@@H]5C[C@@](C)(CO)CC[C@]5(C)CC[C@@]4(C)[C@]3(C)CC[C@@H]12 (stereo not given in full)
inactive: [1] 93.1% | [2] 88.9% | [3] 75.1% | [4] 96.6% | [5] 87.3% | [6] 88.9% | [7] 98.7% | [8] 95.2% | [9] 101% | [10] 103% | [11] 101% | [12] 108% | [13] 94.1% | [14] 90.2% | [15] 107% | [16] 101% | [17] 85.8% | [18] 96.1% | [19] 91.9% | [20] 80.5%

COc1ccccc1-n1cc(C#N)c(N)c1C(=O)c1ccc(C)cc1
inactive: [1] 47.1% | [2] 73.7% | [3] 82% | [4] 77.1% | [5] 79.4% | [6] 74.5% | [7] 92% | [8] 22.2% | [9] 80.1% | [10] 73.9% | [11] 79.1% | [12] 89.1% | [13] 91.1% | [14] 90% | [15] 102% | [16] 101% | [17] 78.5% | [18] 74.9% | [19] 85.6% | [20] 83.1%

O=C1C(c2ccccc2)=C(N2CCc3ccccc32)OC1(Cl)Cl
inactive: [1] 21.1% | [2] 37.4% | [3] 74.3% | [4] 84.9% | [5] 85.8% | [6] 69.5% | [7] 99.8% | [8] 81.4% | [9] 56.7% | [10] 31.8% | [11] 92.2% | [12] 76.3% | [13] 77.5% | [15] 27.6% | [18] 69.2%
active: [14] -23.6% | [16] -63.8% | [17] 4.78% | [19] -17.8% | [20] 0.0776%

C=C=COc1cccc(/C(N)=N/C(N)=N/c2nc3ccccc3s2)c1
inactive: [1] 83.6% | [2] 107% | [3] 85.6% | [4] 97.5% | [5] 80.5% | [6] 30.3% | [7] 98.5% | [8] 94.2% | [9] 37.7% | [10] 64% | [11] 104% | [12] 55.8% | [13] 66.7% | [14] 31.2% | [15] 133% | [16] 79.7% | [17] 36.9% | [18] 79.7% | [19] 32% | [20] 47.4%

O=C1[C@H]2Cc3c([nH]c4ccccc34)[C@@H](c3ccc(Cl)cc3)N2C(=O)CN1C1CCN(Cc2ccccc2)CC1
inactive: [1] 23.7% | [2] 27.1% | [3] 79.8% | [4] 66.5% | [5] 63.7% | [6] 30.4% | [7] 56.1% | [8] 75.4% | [9] 17.4% | [10] 67.8% | [11] 84.7% | [12] 41.3% | [13] 45.9% | [14] 26.4% | [15] 82.3% | [16] 40.6% | [17] 38% | [18] 74.8% | [19] 43.3% | [20] 27.1%

N#Cc1cccc(CN2CCc3ncn(Cc4ccc(Cl)cc4)c(=O)c3C2)c1
active: [7] 3.19% | [18] 4.83%
inactive: [1] 13.5% | [2] 28.3% | [3] 33.2% | [4] 19.7% | [5] 23.1% | [6] 18.5% | [8] 20.6% | [9] 35.3% | [10] 36.9% | [11] 28.6% | [12] 23.7% | [13] 15.9% | [14] 26% | [15] 38.1% | [16] 29.8% | [17] 10.7% | [19] 35.9% | [20] 43.3%

Source: PubChem BioAssay (NCI)
